Most compounds without a hit are left out; they make up all but 21% or so of the library.
Shiga inhibitor = Shiga toxin inhibition. Vero cells, Shiga toxin protein synthesis inhibition reporter. inhibition, % at 38.7 µM. 290,000 compounds, 9.2% hits. AID 2315; in the data active means inhibition mostly above about 28%, no sharp cut-off; inactive means mostly below about 43%; further: 0% is about no effect
NS1 function inh = influenza NS1 inhibition | Potency, µM (series often up to 46.1 µM), inactives show top-dose activity, positive = more growth | AID 2326 | 270,000 compounds, 0.4% hits; further: potency means the concentration at half of the fitted maximal effect; actives are rising curves; nearly all actives have a fitted effect of over 50% in size
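Recovery from NS1-induced slow growth read by OD600 in budding yeast switched to galactose assay medium (pH 6.0, -URA) at 1:100 dilution. Compound 23 nl per well; the matching strain lacking NS1 serves as control.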
SARS PLP yeast = blocks SARS-CoV papain-like protease in a yeast assay. S. cerevisiae expressing SARS-CoV PLpro, growth rescue. Potency, µM (titrated, usually from 32.9 µM), inactives show at the top dose activity, positive = growth rescue, usual class: activators. 330,000 compounds, 0.19% hits; further: potency means the concentration at half of the fitted maximal effect; 0% is about no effect; nearly all actives have a fitted effect of over 55% in size
Pf growth 96h = P. falciparum growth inhibition at 96 hour, primary screen for plastid delayed-death inhibitors; P. falciparum luciferase reporter growth, 96 h; AID 504834; Potency, µM (doses to about 28.7 µM), inactives show top-dose activity change, negative = inhibition, hits mostly inhibitors; 320,000 compounds, 6.9% hits; active means well fitted inhibition curve with a large enough effect; inconclusive means small, poorly fitted or top-dose-only effect, or another doubt; inactive means no such curve, though single readings can be large or run the other way; further: potency means the concentration at half of the fitted maximal effect; on the % scale 0 is the no-effect control and ±100 the full control effect
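Erythrocytes infected with luciferase-expressing P. falciparum were dispensed at 2% hematocrit and 0.05% parasitemia (final), then incubated with compounds 96 hours at 37 C in 5% CO2. Luminescence after detection reagent addition reported growth.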
Pf growth 48h = P. falciparum growth inhibition at 48 hours (one generation); P. falciparum luciferase growth in erythrocytes, 48 h; Potency, µM (doses to about 28.7 µM), for inactives: at the highest dose activity change, negative = inhibition, actives largely listed as inhibitors; 310,000 compounds, 5.9% hits; AID 504832; active means well fitted inhibition curve with a large enough effect; inconclusive means small, poorly fitted or top-dose-only effect, or another doubt; inactive means no such curve, though single readings can be large or run the other way; further: potency means the concentration at half of the fitted maximal effect; on the % scale 0 is the no-effect control and ±100 the full control effect
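Compounds are pin-transferred into medium, infected erythrocytes (2% hematocrit, 0.1% parasitemia final) are added, and plates sit one parasite generation at 37 C in 5% CO2. Detection reagent is then added and luminescence measured.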
Cycloheximide cs = counter-screen hit for Shiga toxin inhibitors, cycloheximide | cell reporter, cycloheximide protein synthesis inhibition counterscreen | max response, % | 300,000 compounds, 12% hits | AID 2314; in the data active means max response mostly above about 13%, no sharp cut-off; inactive means mostly below about 14%; further: read at 38.3 µM for the half of the compounds with a filed dose; 0% is about no effect
The depositor's hits bear a star; ? = inconclusive; . = no result shown; ! = not active in a repeat; [ ] = dose if it differs, or a comment. Unless noted, the call rests on the fitted dose curve.

SMILES	Shiga inhibitor	NS1 function inh	SARS PLP yeast	Pf growth 96h	Pf growth 48h	Cycloheximide cs
COc1ccc(-c2cc(C(F)(F)F)n3nc(C(=O)NCCN4CCOCC4)cc3n2)cc1	-8.1	2.6%	-1.5%	1.8%	?	-1.4
O=S(=O)(c1ccc(NC(=S)N/N=C/c2ccc(Oc3ccccc3)cc2)cc1)N1CCOCC1	13.0	14.9%	0.9%	2.7%	18.3%	5.7
COc1ccc(CCNC(=O)COC(=O)COc2ccc(C#N)cc2)cc1	-3.5	.	5.2%	6.3%	1.4%	-2.2
O=C(Nc1ccc2oc(-c3cccc4ccccc34)nc2c1)c1ncn[nH]1	27.5	3.3%	10.2%	?	.	18.1*
COc1ccc(C(=O)N2CCN(c3ccccc3)CC2)cc1S(=O)(=O)N1CCOCC1	-4.3	2.9%	0.1%	3.4%	5.1%	0.9
Cc1ccc(-c2cc(-c3ccccc3Cl)[nH]n2)c(O)c1	128.1*	-87.7%	-10.2%	69.5%	?	50.7*
CCNC(=S)N/N=C/c1cccc(C)c1	56.0*	-5.0%	-27.2%	90.3%	-24.8%	36.9*
COc1ccc(C2=NOC(C(=O)N3CCOCC3)C2)cc1OC (stereo not drawn)	49.5*	-17.5%	7.5%	108.7%	108.9%	17.7*
O=C(C1=C[C@H](c2ccc(C(F)(F)F)cc2)C[C@H](OCCCCO)O1)N1CCN(Cc2ccc3c(c2)OCO3)CC1	-8.2	-13.0%	-1.0%	3.7µM*	5.86µM*	-1.1
C/C(=N\NC(=O)c1ccncc1)c1cccc(NC(=O)c2ccc(Cl)s2)c1	77.5*	-34.5%	?	42.0%	27.9%	30.7*
O=C(NNc1ccc(Cl)nn1)c1ccc(Cl)cc1	7.2	-0.5%	-2.2%	1.3%	-2.1%	-1.1
Clc1cccc(Cl)c1CSc1nnc(/C=C/c2ccccc2)o1	76.1	3.2%	0.9%	0.0%	54.9%	4.7
Cc1ccc(S(=O)(=O)Oc2cc(S(=O)(=O)O)cc3cc(S(=O)(=O)O)cc(N)c23)cc1	.	-2.6%	.	.	.	.
Cc1ccc(O)c(-n2nc3ccccc3n2)c1	90.3*	-1.2%	-0.3%	?	97.4%	44.0*
Oc1ccc(Nc2nc(-c3cccnc3)cs2)cc1	.	-2.7%	4.2%	?	75.6%	38.3*
COC(=O)c1ccc(NC(=O)CN2C(=O)CSC2=O)cc1	17.2	-0.8%	6.0%	.	13.5%	15.5*
CCCCN(C(=O)C(C)Oc1ccc(Cl)cc1)c1c(N)n(CCCC)c(=O)[nH]c1=O (stereo not drawn)	.	.	6.1%	2.1%	13.4%	.
CN1C(=O)C2(c3ccccc31)N(C)CC(c1ccccn1)C21SC(=S)N(Cc2ccco2)C1=O (stereo not drawn)	27.3	-70.2%	-14.4%	?	9.28µM*	31.8*
O=C(O)c1cccc(N/N=C/c2cc(Br)cc(Br)c2O)c1	126.0*	-42.7%	-70.5%	?	73.7%	51.2*
Cc1ccc2c(c1)S/C(=C/c1ccc[n+](CCO)c1)N2C	-9.8	.	1.5%	4.3%	?	-4.6
COCCCn1cc(C(=O)c2cc(OC)ccc2OCC(=O)N2CCCCC2C)cc(C#N)c1=O (stereo not drawn)	-5.3	.	0.8%	?	-27.1%	-1.7
Oc1ccc(NCc2cccc(OCc3ccccc3)c2)cc1	46.7	7.2%	-1.5%	-25.9%[5.75 µM]	-5.4%	21.6*
CCOc1ccc(CCNC(=O)CCNC(=O)c2ccc(Br)cc2)cc1OCC	-12.4	0.2%	1.0%	-20.2%	5.6%	-2.9
COc1ccc(C(=O)COC(=O)c2ccco2)cc1	50.4*	-0.3%	-2.5%	3.8%	3.1%	43.4*
Cc1nc(Cl)sc1C(=O)Nc1ccc(C(F)(F)F)cc1	.	-46.0%	-3.0%	-15.1%	10.6%	20.4*
SMILES	Shiga inhibitor	NS1 function inh	SARS PLP yeast	Pf growth 96h	Pf growth 48h	Cycloheximide cs
Cc1ccccc1N1C(=O)C2C3CC(=O)C(c4ccccc43)C2C1=O (stereo not drawn)	-3.3	-3.9%	0.5%	106.0%	43.6%	-1.6
N#Cc1cccc(NC(=O)Cn2c3[n+](c4ccc(C(F)(F)F)cc42)CCCCC3)c1	-0.8	3.2%	-12.8%	0.828µM*	5.22µM*	-0.6
CC(C)Cc1cc(C(=O)Nc2sc3c(c2C#N)CCCC3)no1	21.0	-20.9%	-17.6%	31.0%	36.8%	32.6*
CCOC(=O)c1sc2nc(NC(=O)C(C)(C)C)sc2c1C	105.0*	18.5%	-15.8%	-91.1%	.	35.7*
CCOC(=O)c1sc(=S)n(-c2ccc(Cl)cc2)c1C	14.1	-9.4%	4.9%	?	5.22µM*	-1.3
CC(=O)N1CCN(S(=O)(=O)c2cccc(C(=O)Nc3ccc(C)cn3)c2)CC1	77.1*	-9.8%	-3.2%	14.0%	17.0%	44.5*
Cc1oc(C(C)(C)C)cc1C(=O)N1CCN(C(c2ccccc2)c2ccccc2)CC1	-2.3	-0.4%	-1.1%	11.7µM*	5.86µM*	-1.9
CC1(c2cccc(Br)c2)NC(=O)N(CC(=O)Nc2ccc(F)cc2)C1=O (stereo not drawn)	9.8	7.9%	3.1%	-9.2%	4.3%	-3.8
Cc1cc(N)n(-c2ccc(S(N)(=O)=O)cc2[N+](=O)[O-])n1	-11.1	13.9%	-1.1%	7.1%	47.1%	1.8
CCOC(=O)c1ccccc1NC(=O)CSC(C)C(=O)Nc1cc(C)on1 (stereo not drawn)	.	.	-2.0%	-24.3%	17.2%	.
O=C(NC1=NCCS1)c1ccc(N2CCCC2=O)cc1	16.0	.	1.3%	52.4%	60.3%	10.6
NNC(=O)Cn1c2ccccc2c2ccccc21	-8.9	-3.1%	-0.2%	25.0%	32.7%	0.4
N#CCC(=O)Nc1ccc(C(=O)NCCc2c[nH]c3ccccc23)cc1	-6.5	1.6%	1.1%	7.38µM*	13.1µM*	1.2
COc1ccc(-n2cc(-c3ccc(Cl)cc3)[nH]c2=S)cc1	12.9	3.5%	0.9%	?	?	13.1*
CCC(C)NC(=O)Cn1c(-c2ccccc2)cc(C(C)=O)c1C (stereo not drawn)	19.4	.	-0.7%	?	23.7%	35.3
O=C(Nc1ccc(-c2nc3ccccc3o2)cc1)c1ccc(N2C(=O)C3C4C=CC(C4)C3C2=O)cc1 (stereo not drawn)	41.7*	9.8%	-3.5%	1.85µM*	.	22.1*
Cc1ccc(NC(=O)C(C)Sc2nnc(C)n2C)cc1 (stereo not drawn)	.	-15.1%	-11.1%	174.5%	18.7%	-1.7
O=S(=O)(c1ccccc1)c1nc(-c2cccs2)oc1NCC1CCCO1 (stereo not drawn)	4.1	-33.8%	3.7%	3.7%[5.75 µM]	-16.5%	-1.5
COc1cccc(S(=O)(=O)NCc2ccc(C(=O)NCC3CCCO3)cc2)c1 (stereo not drawn)	45.5*	-4.4%	15.0%	27.8%	21.7%	22.0
Cc1ccc(Cl)cc1NC(=O)c1ocnc1C	-6.3	-5.0%	5.6%	92.5%	47.3%	9.4

Compound activity: PubChem BioAssay, National Center for Advancing Translational Sciences (NCATS)
